Screening data (PubChem)
A selection: hits, their analogues and other compounds. The true share with any hit is near 2.3%.
Bcl-xL primary: inhibitors of human Bcl-xL, primary screen, biochemical, fluorescence polarization, HTS; Bcl-2-like protein 1 (Homo sapiens), Q07817; GST-Bcl-xL / FITC-Bim BH3 peptide fluorescence polarization; inhibition, % at 10.9 µM; 320,000 compounds, 0.7% hits;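 active = inhibition above the mean of all tested compounds plus 3 SD, cutoff set per campaign, cut at about 30% in these data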;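 also: 0% = DMSO wells and 100% = unlabeled Bim-BH3 peptide competitor; inhibitors lower millipolarization by displacing the labeled peptide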
Target sequence (Q07817 whole entry, looked up): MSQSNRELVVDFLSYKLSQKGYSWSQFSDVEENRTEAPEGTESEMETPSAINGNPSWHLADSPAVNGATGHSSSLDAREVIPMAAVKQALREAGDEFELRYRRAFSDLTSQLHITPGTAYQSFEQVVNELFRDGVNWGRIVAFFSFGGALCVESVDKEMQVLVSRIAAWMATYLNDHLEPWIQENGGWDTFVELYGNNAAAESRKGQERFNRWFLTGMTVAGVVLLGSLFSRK
MCL1 BIM primary: inhibitors of MCL1 binding to BIM-BH3, primary screen, biochemical, fluorescence polarization | Induced myeloid leukemia cell differentiation protein Mcl-1 (Homo sapiens), Q07820 | GST-MCL1 / FITC-Bim-BH3 fluorescence polarization | inhibition, % at 10.9 µM | 320,000 compounds, 0.68% hits;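 active = inhibition above the mean inhibition of all tested compounds plus 3 SD, set per campaign, cut at about 40% in these data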;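 also: 0% = DMSO wells and 100% = unlabeled Bim-BH3 peptide control; higher means more loss of mP so more displacement of Bim peptide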
Mcl1 Bid PPI: Mcl-1/Bid binding inhibitors, primary screen, biochemical, TR-FRET, 1536-well | Induced myeloid leukemia cell differentiation protein Mcl-1 (Homo sapiens), Q07820 | TR-FRET Mcl-1/Bid-Dy647 peptide binding | inhibition, % at 21.7 µM | 220,000 compounds, 0.97% hits | AID 1021, 2008;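 active = compounds that cut the binding signal by more than half at the single screening dose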;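 also: His-tagged Mcl-1 with europium anti-His antibody binding Bid BH3 peptide; 0% = Mcl-1 plus peptide wells and 100% = peptide-only wells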
GLD-1 TGE inh: GLD-1/TGE RNA complex disruptors, primary screen, biochemical, fluorescence polarization; Female germline-specific tumor suppressor gld-1 (Caenorhabditis elegans), Q17339; purified GLD-1 + fluorescein TGE RNA; inhibition, % at 5.96 µM; 320,000 compounds, 0.44% hits;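 active = percent inhibition above a per-plate cutoff, the plate mean of test compounds plus 3 SD, cut at about 30% in these data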;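 also: 0% = DMSO wells with GLD-1 and probe and 100% = wells lacking GLD-1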
Mcl1 Noxa PPI: Mcl-1/Noxa binding inhibitors, primary screen, biochemical, TR-FRET, 1536-well; TR-FRET Mcl-1/Noxa peptide binding, 2 h; inhibition, % at 21.7 µM; 220,000 compounds, 1.5% hits;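 active = compounds that cut the protein-peptide binding signal by more than 50% relative to plate controls in a single-dose test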;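 also: His-tagged Mcl-1 with rhodamine Noxa BH3 peptide and terbium anti-His antibody; 0% = Mcl-1 plus Noxa peptide wells and 100% = peptide-only wells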
Mcl-1 Bim block: inhibitors of Bim peptide binding to Mcl-1, primary screen, biochemical, bead-based flow cytometry, multiplex; Induced myeloid leukemia cell differentiation protein Mcl-1 (Homo sapiens), Q07820; Bim peptide-Mcl-1 binding; inhibition, % at 10 µM; 190,000 compounds, 0.1% hits; in the data active = inhibition above about 40%;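 also: 0% = no compound tracer wells and 100% = peptide blocker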
BCLXL inh confirm: Bcl-xL inhibitors blocking Bim BH3 binding, confirmation, counter-screen for MCL1 inhibitor project, biochemical, fluorescence polarization. inhibition, % at 10.9 µM. 1,700 compounds, 54% hits. shares compounds with MCL1 BIM primary. GST-Bcl-xL / FITC-Bim BH3 peptide FP binding;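 active = inhibition above a cutoff equal to the mean inhibition of all tested compounds plus 3 SD, cut at about 30% in these data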;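 also: 0% = DMSO wells and 100% = unlabeled Bim BH3 control peptide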
MCL1 inh confirm: inhibitors of MCL1 binding to BIM-BH3, confirmation, biochemical, fluorescence polarization, triplicate; inhibition, % at 10.9 µM; 1,700 compounds, 61% hits; GST-MCL1 / FITC-Bim-BH3 fluorescence polarization; shares compounds with MCL1 BIM primary;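 active = inhibition above the average of all tested compounds plus 3 SD, cut at about 40% in these data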;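 also: 0% = DMSO wells and 100% = unlabeled Bim-BH3 control peptide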
GLD1 RNA confirm: GLD-1/TGE RNA binding inhibitors, retest, confirmation, biochemical, fluorescence polarization, triplicate. shares compounds with GLD-1 TGE inh. GLD-1/FL-TGE RNA fluorescence polarization. 550 compounds, 10% hits. inhibition, % at 5.96 µM. AID 2459, 2010;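 active = average inhibition across triplicates above the hit cutoff set in the primary screen, cut at about 32% in these data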;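 also: 0% = GLD-1 with RNA probe and DMSO and 100% = wells lacking GLD-1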
* hit, by the source's call; nt = not tested or not shown.

SMILES	Bcl-xL primary	MCL1 BIM primary	Mcl1 Bid PPI	GLD-1 TGE inh	Mcl1 Noxa PPI	Mcl-1 Bim block	GLD1 RNA confirm	others
O=c1[nH]c(=O)n(-c2ccccc2)c(O)c1/C=C1/C(c2ccccc2)=Nc2ccccc21	1	-11	-42	0	30	-2	nt
COc1ccc(N2C(=O)/C(=C/c3ccc(N(C)C)o3)C(=O)NC2=S)cc1	-102	-158	nt	-206	nt	nt	nt
CN1Cc2c(c(C#N)c(N)n(C)c2=S)CC1(C)C	94*	103*	-65	46*	15	5	27	BCLXL inh confirm=144*;MCL1 inh confirm=185*
CCCOc1ccc(C(=O)NC(=S)N2C[C@H]3C[C@H](C2)c2cccc(=O)n2C3)cc1	3	18	nt	1	nt	nt	nt
COc1cc2c(C(=O)N3CCN(C)CC3)c(C)n(C)c2cc1Br	40*	42*	-2	38*	6	-7	5
